# PubChem BioAssay (NCI)
# Compounds without any hit were thinned out: in the full panel of roughly 83,000, 20% have a hit.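 48-hour exposure, single concentration, 96-well plates; percent growth endpoint where 0 means no net growth. Active: below 10.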 Values without a mark were called inactive. Activity calls are given as the source filed them.
# Columns and labels:
# Experiment in all cases: NCI-60 one-dose screen, 48 h (100 = growth as untreated, 0 = no growth, -100 = all killed)
# DU-145 prostate = conditions: 10 µM unless noted
# K-562 leukemia = conditions: 10 µM unless noted
# MALME-3M melanoma = conditions: 10 µM unless noted
# MDA-MB-231 breast = conditions: 10 µM unless noted
# RXF 393 renal = conditions: 10 µM unless noted
# SF-268 CNS = conditions: 10 µM unless noted
# SF-295 CNS = conditions: 10 µM unless noted
# SF-539 CNS = conditions: 10 µM unless noted
# UACC-257 melanoma = conditions: 10 µM unless noted
# M14 melanoma = conditions: 10 µM unless noted
# HCT-15 colon = conditions: 10 µM unless noted
# HT29 colon = conditions: 10 µM unless noted
# SNB-75 CNS = conditions: 10 µM unless noted
# U251 CNS = conditions: 10 µM unless noted
# PC-3 prostate = conditions: 10 µM unless noted
# SK-MEL-5 melanoma = conditions: 10 µM unless noted
# UACC-62 melanoma = conditions: 10 µM unless noted
# LOX IMVI melanoma = conditions: 10 µM
# SK-MEL-28 melanoma = conditions: 10 µM unless noted
# SNB-19 CNS = conditions: 10 µM unless noted
Structure (SMILES),growth (DU-145 prostate),growth (K-562 leukemia),growth (MALME-3M melanoma),growth (MDA-MB-231 breast),growth (RXF 393 renal),growth (SF-268 CNS),growth (SF-295 CNS),growth (SF-539 CNS),growth (UACC-257 melanoma),growth (M14 melanoma),growth (HCT-15 colon),growth (HT29 colon),growth (SNB-75 CNS),growth (U251 CNS),growth (PC-3 prostate),growth (SK-MEL-5 melanoma),growth (UACC-62 melanoma),growth (LOX IMVI melanoma),growth (SK-MEL-28 melanoma),growth (SNB-19 CNS)
COc1cc(/C=C/c2ccnc3ccccc23)cc(OC)c1OC,64.4%,8.29% (active),40.3%,47.1%,22.1%,48.2%,32.4%,46.1%,58.7%,13.3%,32.5%,11.8%,-3.85% (active),33.2%,56.1%,3.09% (active),38.2%,26.1%,34%,
CC/C(=C(/CC)c1ccc(O)cc1)c1ccc(O)cc1,84.1%,27.5%,54.5%,58.7%,65.1%,63.9%,43.9%,68.3%,68.9%,,47.2%,71.5%,51.8%,42.5%,75.4%,21.4%,42.4%,65.2%,60.1%,72.7%
COC(=O)C(=[N+]=[N-])C(=O)c1ccc([N+](=O)[O-])o1,104%,81.6%,25.4%,97.6%,81.3%,92.4%,108%,104%,61.5%,,10.5%,61.5%,103%,88.7%,74%,93.6%,74%,78.9%,109%,92.9%
CCOC(=O)c1cc(CC)sc1NC(=O)CC(C)=O,48.2%,21.8%,62.2%,54.9%,61.7%,60.1%,43.2%,56.1%,95.6%,,19.9%,47.8%,44.8%,34.7%,36.2%,54.3%,60.4%,,96.7%,29.8%
O=C1c2ccccc2C(=O)c2c(O)c(Cl)cc(O)c21,69.7%,57%,71.5%,95.6%,103%,94.4%,113%,99.1%,58.4%,,81.9%,39%,96%,38%,77%,108%,81.3%,50.9%,103%,93.1%
O=C(c1ccccc1)c1cc2ccccc2oc1=O,114%,111%,90.4%,79.5%,90%,101%,113%,116%,96.9%,,108%,113%,71.8%,90.2%,72.3%,,93.4%,89.8%,119%,97.4%
N#CC(I)CS(=O)(=O)c1ccccc1 (centres undefined),100%,80.6%,-22.4% (active),98.3%,81.8%,86.8%,115%,95.6%,73.1%,,64.2%,50.9%,95.5%,91.2%,90.8%,97.5%,84.4%,70.8%,97%,94.8%
O=C(c1ccccc1)C(Br)C(Br)c1ccccc1 (centres undefined),94.7%,6.6% (active),-3.62% (active),112%,33.6%,102%,82.4%,108%,17.3%,,86%,-52.9% (active),96.9%,68.6%,55.3%,107%,108%,-55.3% (active),111%,102%
C[n+]1ccccc1C[n+]1ccccc1,114%,87.8%,118%,122%,115%,96.8%,114%,106%,112%,,110%,103%,101%,109%,91.4%,105%,105%,114%,98.3%,104%
